Data on 13 compounds can be found in PubChem BioAssay (NCI).

This is part of a sample that, as a whole, favours compounds with a hit. Of some 83,000 tested, about 20% had one in any assay.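 Single-dose data. Exposure time 48 hours. Values below 10 considered active.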 Unmarked numbers belong to inactive results. Activity calls are given as the source filed them.

Some test systems named below: DU-145 prostate; K-562 leukemia; MALME-3M melanoma; MDA-MB-231 breast; RXF 393 renal; SF-268 CNS; SF-295 CNS; SF-539 CNS; UACC-257 melanoma; M14 melanoma.
Experiment in all cases: NCI-60 one-dose screen, 48 h (100 = growth as untreated, 0 = no growth, -100 = all killed)
Holding throughout (settings): 10 µM unless noted

Take `CSc1nc2c(c(=O)[nH]1)C1(C(=O)Nc3ccccc31)c1c(nc(SC)[nH]c1=O)N2`: the growth with DU-145 prostate was 105%; in the assay on K-562 leukemia, 112%; in the assay on MALME-3M melanoma, 93.7%; in the assay on MDA-MB-231 breast it was 107%; in the assay on RXF 393 renal, 103%; with SF-268 CNS it was 98.2%. Further, the growth in the assay with SF-295 CNS is 103%; in the assay with SF-539 CNS it was 102%; with UACC-257 melanoma, 104%; in the assay with M14 melanoma it was 97.2%.

For `CCOC(=O)c1c(C)oc2ncnc(N3CCN(C(=S)Nc4ccccc4)CC3)c12`, the growth is 101% with DU-145 prostate; 85% in the assay with K-562 leukemia; 99.9% in the assay with MALME-3M melanoma; 89.1% with MDA-MB-231 breast; 90.8% with RXF 393 renal; 94.1% with SF-268 CNS. Moreover, the growth in the assay with SF-295 CNS is 96%; in the assay on SF-539 CNS it was 91.8%; with UACC-257 melanoma, 98%; in the assay on M14 melanoma, 104%.

With `O=c1c(F)cn(Cc2ccccc2CCl)c(=O)n1Cc1ccccc1CCl`, the growth in the assay on DU-145 prostate was -51.3% (active); in the assay with K-562 leukemia, -6.67% (active); in the assay with MALME-3M melanoma, -28.1% (active); in the assay with MDA-MB-231 breast, -19.4% (active); in the assay with RXF 393 renal, -30.7% (active); in the assay on SF-268 CNS, -16% (active). Moreover, the growth in the assay on SF-295 CNS is -62.4% (active); with SF-539 CNS, -24.1% (active); with UACC-257 melanoma, -48.1% (active); in the assay with M14 melanoma, -63.6% (active).

`CC(C)n1c(/C=C/[C@@H](O)C[C@@H](O)CC(=O)O)c(-c2ccc(F)cc2)c2ccccc21`: the growth in the assay with DU-145 prostate is 97.9%; with K-562 leukemia it was 66.4%; with MALME-3M melanoma, 79.6%; with MDA-MB-231 breast, 15.7%; in the assay with RXF 393 renal, 50.9%; in the assay with SF-268 CNS it was 43.6%. The growth in the assay on SF-295 CNS was 16.8%; in the assay with SF-539 CNS, 83.5%; in the assay on UACC-257 melanoma, 79.4%; in the assay with M14 melanoma it was 55.5%.

`CC(=O)c1nc2ccccc2n1CC(=O)c1cccc(Cl)c1`: the growth in the assay with DU-145 prostate is 5.27% (active); in the assay on K-562 leukemia it was -0.209% (active); with MALME-3M melanoma it was 90.6%; in the assay on MDA-MB-231 breast, 28.1%; in the assay with RXF 393 renal, 2% (active); in the assay on SF-268 CNS, 13.2%. The growth in the assay on SF-295 CNS was 8.35% (active); in the assay with SF-539 CNS it was -31.3% (active); in the assay on UACC-257 melanoma, 36.5%; in the assay with M14 melanoma it was 16.6%.

Turning to `C#CCOc1ccc2ncnc(NCc3cccc(NC(=O)CCl)c3)c2c1`, the growth with DU-145 prostate was 77.9% [8.25 µM]; in the assay on K-562 leukemia it was 11.7% [8.25 µM]; in the assay with MALME-3M melanoma, 57.4% [8.25 µM]; in the assay with MDA-MB-231 breast it was 45.3% [8.25 µM]; in the assay on RXF 393 renal, 42.3% [8.25 µM]; in the assay with SF-268 CNS it was 41.9% [8.25 µM]. Moreover, the growth is 93.9% [8.25 µM] in the assay with SF-295 CNS, 49.5% [8.25 µM] in the assay on SF-539 CNS, 63.8% [8.25 µM] in the assay with UACC-257 melanoma and 51.3% [8.25 µM] with M14 melanoma.

As to `CSc1ccc(-c2n[nH]nc2-c2cc3ccccc3s2)cc1`, the growth in the assay on DU-145 prostate was 74.3%; in the assay on K-562 leukemia, 15.1%; with MALME-3M melanoma it was 69.4%; in the assay on MDA-MB-231 breast, 41.5%; in the assay on RXF 393 renal, 75.5%; with SF-268 CNS it was 54.3%. Also, the growth in the assay on SF-295 CNS is 49.9%; in the assay on SF-539 CNS, 50.2%; with UACC-257 melanoma, 58.4%; in the assay with M14 melanoma, 16%.

For `Oc1cccc2ccc(N/N=C/c3cc(CN4CCOCC4)c(O)c4ncccc34)nc12`, the growth with DU-145 prostate was 22.4%; with K-562 leukemia it was 13.4%; in the assay on MALME-3M melanoma it was 16.3%; in the assay with MDA-MB-231 breast, 20%; in the assay on RXF 393 renal it was 10.4%; with SF-268 CNS, 18.7%. Moreover, the growth was 17.5% in the assay on SF-295 CNS, 9.66% (active) in the assay on SF-539 CNS, 17.8% in the assay with UACC-257 melanoma and 4.83% (active) with M14 melanoma.

On to `O=C(N/N=C/c1ccccc1O)c1ccccc1Nc1ccnc(C(F)(F)F)c1`, for which the growth is 27.3% with DU-145 prostate; 17.7% in the assay on K-562 leukemia; -0.966% (active) in the assay with MALME-3M melanoma; 40.4% with MDA-MB-231 breast; 18.7% in the assay with RXF 393 renal; 14.6% in the assay on SF-268 CNS. The growth in the assay with SF-295 CNS was 7.17% (active); with SF-539 CNS it was 0.988% (active); in the assay on UACC-257 melanoma, -0.662% (active); in the assay on M14 melanoma it was -14.3% (active).

As to `CCCCN(CCCC)CCCn1c(-c2ccccc2)ccc1-c1ccccc1`, the growth with DU-145 prostate was 68.3%; with K-562 leukemia it was 52.2%; with MALME-3M melanoma it was 86.2%; with MDA-MB-231 breast, 22.9%; in the assay on RXF 393 renal, 82.8%; with SF-268 CNS, 73.7%. For the same compound, the growth with SF-295 CNS is 60%; in the assay with SF-539 CNS it was 67.4%; in the assay with UACC-257 melanoma, 90.1%; in the assay on M14 melanoma, 77.6%.

For the compound `COc1cc(/C=C/c2cc(O)c3cc(C(C)=O)c(=O)oc3c2)cc2c1O[C@]1(C)CC[C@@H](O)C(C)(C)[C@H]1C2`, the growth with DU-145 prostate is 53.4%; in the assay on K-562 leukemia it was 17.2%; in the assay on MALME-3M melanoma, 25.4%; in the assay on MDA-MB-231 breast, 64.4%; in the assay with RXF 393 renal, -58.5% (active); in the assay with SF-268 CNS, 35.8%. The growth is -63.3% (active) with SF-295 CNS, -33.3% (active) in the assay with SF-539 CNS, 36.5% in the assay on UACC-257 melanoma and -49.4% (active) in the assay on M14 melanoma.

Regarding `O=C1CSC(=S)N1CCc1ccc(O)cc1`, the growth with DU-145 prostate was 33.5%; with K-562 leukemia, 58.2%; with MALME-3M melanoma it was 85.3%; in the assay with MDA-MB-231 breast, 91.3%; with RXF 393 renal, 95.9%; in the assay with SF-268 CNS it was 86.2%. Also, the growth with SF-295 CNS is 97.5%; with SF-539 CNS it was 85.2%; in the assay on UACC-257 melanoma, 92%; with M14 melanoma it was 87.9%.

For `Cc1c(/C=C/[N+](=O)[O-])ccc2c1[nH]c1ccccc12`, the growth with DU-145 prostate was 99.3%; in the assay with K-562 leukemia it was 91.6%; with MALME-3M melanoma, 135%; in the assay on MDA-MB-231 breast, 106%; in the assay with RXF 393 renal, 62.6%; in the assay with SF-268 CNS it was 108%. The growth in the assay on SF-295 CNS was 103%; in the assay on SF-539 CNS, 94.2%; with UACC-257 melanoma it was 90%; in the assay on M14 melanoma, 37.7%.
